Measurements taken from paper PMC5540273 (PLoS ONE, 2017).

Key:
Conditions in all cases: concentration: 1 μM, replicates: in singlicate; n = 1
YANK2 = tested on: T1, YANK2
T1 construct: gene STK32B

YANK3 = tested on: T2, YANK3
T2 construct: gene STK32C

YES = tested on: T3, YES
T3 construct: gene YES1

YSK1 = tested on: T4, YSK1
T4 construct: gene STK25

YSK4 = tested on: T5, YSK4
T5 construct: gene MAP3K19

ZAK = tested on: ZAK
ZAP70 = tested on: ZAP70
p38-alpha = tested on: T6, p38-alpha
T6 construct: gene MAPK14

p38-beta = tested on: T7, p38-beta
T7 construct: gene MAPK11

p38-delta = tested on: p38-delta
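Also: KINOMEscan kinase panel screen.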

Structure (SMILES) | %Inh (YANK2) [%] | %Inh (YANK3) [%] | %Inh (YES) [%] | %Inh (YSK1) [%] | %Inh (YSK4) [%] | %Inh (ZAK) [%] | %Inh (ZAP70) [%] | %Inh (p38-alpha) [%] | %Inh (p38-beta) [%] | %Inh (p38-delta) [%]
CS(=O)(=O)Cc1ccc(Nc2nccc(-c3c(-c4cccc(NC(=O)C5CCCCC5)c4)nn4ncccc34)n2)cc1 [GSK350559] | 13 | 3 | 36 | 0 | 16 | 15 | 22 | 2 | 6 | 0
CN1c2ccc(-c3ccc(C(N)=O)cc3)cc2-c2[nH]ncc2S1(=O)=O | 0 | 0 | 0 | 0 | 0 | 5 | 5 | 0 | 4 | 38
CC(C)c1cc(-c2ccc3c(N)n[nH]c3c2)nc(N)n1 [GSK2250882] | 0 | 19 | 16 | 14 | 33 | 11 | 0 | 9 | 0 | 18
CSc1ccc(-c2nc3n(c2-c2ccncc2)CCC3)cc1 [SKF-105561] | 6 | 0 | 7 | 0 | 7 | 3 | 0 | 51 | 7 | 0
CNc1nc(-c2ccc3c(N)n[nH]c3c2)cc(N2C[C@@H](C(=O)Nc3ccccc3)CC[C@H]2C)n1 [GSK2298859] | 89 | 32 | 2 | 0 | 17 | 0 | 0 | 22 | 0 | 0
